Data published in PubChem BioAssay (EPA / NIEHS).
Active and inactive are the calls of the source. Rule for the calls: active = hit-call score of the fitted dose curve at least 0.9, where 1 is the maximum; inconclusive = response in the unintended direction; inactive = score below 0.9.

Each compound was assayed on DIO3 (gene 1735) (assay: CCTE_GLTED_hDIO3: CCTE's human Deiodinase 3 (DIO3) Inhibition Assay, Great Lakes Toxicology and Ecology Division (GLTED) Lab (AID 2284055);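 note: potency is for inhibition seen as loss of released iodide signal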).
Method: CCTE_GLTED_hDIO3 is a cell-free, single-readout assay designed to test the inhibitory activity of chemicals toward human iodothyronine Deiodinase type 3 (DIO3) enzyme. Enzyme is incubated in presence of test chemical for 3 hours during which uninhibited enzyme liberates free iodide from substrate. Free iodide is measured in a second step using the Sandell-Kolthoff method.CCTE_GLTED_hDIO3 is the assay component measured from the CCTE_GLTED_hDIO3 assay. It is designed to make measurements of enzyme activity, a form of enzyme reporter, as detected with absorbance signals by spectrophotometry.Data from the assay component CCTE_GLTED_hDIO3 was analyzed into 1 assay endpoint. This assay endpoint, CCTE_GLTED_hDIO3, was analyzed in the positive analysis fitting direction relative to DMSO as the negative control and baseline of activity. Using a type of enzyme reporter, loss-of-signal activity can be used to understand changes in the enzymatic activity as they relate to the gene DIO3. Furthermore, this assay endpoint can be referred to as a primary readout, because the performed assay has only produced 1 assay endpoint. To generalize the intended target to other relatable targets, this assay endpoint is annotated to the 'deiodinase' intended target family, where the subfamily is 'deiodinase Type 3'.
[…] assay, developed at Great Lakes Toxicology and Ecology Division (GLTED) within the EPA's Center for Computational Toxicology and Exposure (CCTE), is designed to test the chemicals' ability to inhibit DIO3. Assay uses human deiodinase type 3 (DIO3) enzyme produced with adenovirus expression system. Assay is based on iodide release measured by the Sandell-Kolthoff method and is run in 96-well plate format with assay plates run in triplicate (n=3). The method used for the deiodinase assay was largely based on Renko et al. (2012, 2015). These works describe the utilization of the SK reaction to measure deiodinase-liberated iodide in a 96-well-plate format. The SK reaction is based on the reduction of the yellow-colored cerium IV to the non-colored cerium III by arsenic, with the rate of this reaction increased in the presence of iodide in a concentration-dependent manner (Sandell and Kolthoff, 1937). Iodinated test chemicals can interfere as competitive inhibitors, or if the stock chemical has contaminating free-iodide present. Other chemicals, e.g.: nitrite, iron, and thiocyanate can interfere with the Sandell-Kolthoff reaction (see Sandell and Kolthoff, 1937).
For `O=C(C=Cc1ccccc1)OCc1ccccc1`, the AC50 was 5.5 µM (active).
With `CCCCCCCCCCCCCOP(=O)(O)O` the AC50 was 12 µM (active).
With `CC/C=C\C/C=C\C/C=C\CCCCCCCC(=O)O` the AC50 was 13.1 µM (active).
For `CCCCCCCC[N+](C)(CCCCCCCC)CCCCCCCC`, the AC50 was 3.85 µM (active).
In the case of `Cc1ccc(N/N=c2\c(=O)cc/c(=N/Nc3ccc(S(=O)(=O)O)cc3)c2=O)c(C)c1`, the AC50 is reported as 114 µM (active).
In the case of `CC(C)C1=CC2=CC[C@@H]3[C@](C)(CCC[C@@]3(C)C(=O)O)[C@H]2CC1`, the AC50 is reported as 79.8 µM (active).
`CCN(CCC#N)c1ccc(N=Nc2c(Cl)cc([N+](=O)[O-])cc2Cl)cc1` was tested, and the AC50 was 63.7 µM (active).
With `CCCCC/C=C\C/C=C\CCCCCCCC(=O)OC` the AC50 was 16.8 µM (active).
With `CCCCCCCC/C=C\CCCCCCCC(=O)OCCO` the AC50 was 14 µM (active).
With `O=S1(=O)OC(c2ccc(O)cc2)(c2ccc(O)cc2)c2ccccc21` the AC50 was 100 µM (active).
With `CC=C1CC2C=CC1C2` (centres undefined) the AC50 was 47.9 µM (active).
`O=S(=O)(O)c1ccccc1C=Cc1ccc(-c2ccc(C=Cc3ccccc3S(=O)(=O)O)cc2)cc1` was tested, and the AC50 was 100 µM (active).
For `Oc1ccc(Cl)cc1Cc1cc(Cl)ccc1O`, the AC50 was 57.3 µM (active).
With `CCCCCCCC/C=C\CCCCCCCC(=O)O` the AC50 was 29.8 µM (active).
